Source: PubChem BioAssay
Only some compounds are listed: those with a hit (about 1.6% of all), similar ones and a draw of the others.
PrPC TRFRET = reduces human prion protein on the cell surface; 370,000 compounds, 0.43% hits; inhibition, % at 13.8 µM; P04156; cell surface PrPC, TR-FRET read-out; AID 720596; in the data active = inhibition above about 24%
PrP 5UTR inh = inhibition of PrP 5' UTR reporter expression. inhibition, % (no concentration beside the values). 340,000 compounds, 0.35% hits. cell-based PrP 5' UTR mRNA reporter, plate reader. AID 488862; in the data active = inhibition above about 52%
BH1578 lux ind = inducers of Vibrio cholerae quorum light production without autoinducers; V. cholerae BH1578 lux reporter, luminescence, 6 h; activation, % at 18.7 µM; 350,000 compounds, 0.16% hits; AID 588436; in the data active = activation mostly above about 9.7%, no sharp cut-off
PfHsp40 rescue = compounds rescuing yeast from Plasmodium falciparum HSP40 toxicity. 340,000 compounds, 0.68% hits. growth rescue, % at 12.5 µM. AID 504582. S. cerevisiae expressing PfHsp40, growth rescue, ATP luminescence; in the data active = growth rescue above about 28%, passing the limit was not always enough;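 also: yeast W303a lacking pdr1 and pdr3 grown in galactose medium; growth measured after three days at 30 °C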
PriA SSB inh = K. pneumoniae PriA-SSBct interaction inhibition; 430,000 compounds, 0.6% hits; AlphaScreen SSBct-PriA binding, biotinylated peptide; AID 1272365; inhibition, % at 33 µM; in the data active = inhibition mostly above about 37%, no sharp cut-off; inactive = mostly below about 20%
SARS 3CLpro inh = SARS-CoV 3CLpro protease inhibition; AID 1706; recombinant SARS-CoV 3CLpro, quenched FRET peptide cleavage; inhibition, % at 6 µM; 290,000 compounds, 0.14% hits; P0C6X7; in the data active = inhibition above about 12%
Large screens that a line does not name were inactive; ! = not active in a repeat.

CCN(CC)CCn1c2ccccc2c(=O)c2c(O)ccc(O)c21	PriA SSB inh 54 (no result: SARS 3CLpro inh)
C=CC[C@@H](Cc1ccc(F)cc1)C(=O)OC[C@H]1CCCN1C(=O)[C@@H](CC=C)CC(=O)N[C@@H](CO)Cc1ccccc1	PfHsp40 rescue 32.4 (no result: SARS 3CLpro inh)
CCCCN1C(=O)C(NC(C)=O)c2cc(Br)ccc21 (stereo unspecified)	none
C(=C\c1cccs1)/c1ccccc1	none (no result: PrPC TRFRET, PrP 5UTR inh, BH1578 lux ind, PfHsp40 rescue, SARS 3CLpro inh)
CCN1CCCc2cc(CN(CCN3CCOCC3)C(=S)Nc3cccc(Cl)c3)ccc21	PriA SSB inh 52.1
COc1cc(OC)c(-c2noc(C(=O)OC(C)(C)C)c2C(=O)OC(C)(C)C)c(OC)c1	none
COc1ccccc1NS(=O)(=O)c1ccc(N/N=C(\C)C(C)C)c([N+](=O)[O-])c1	none (no result: PriA SSB inh)
S=C(NCCCc1ccccc1)Nc1ccccc1Cl	PfHsp40 rescue 223
O=C1c2ccccc2S(=O)(=O)c2cc(C(=O)N3CCC(C(=O)N4CCCCC4)CC3)ccc21	none (no result: PrP 5UTR inh, BH1578 lux ind, PfHsp40 rescue, SARS 3CLpro inh)
Cc1ccc([C@@H]2CC=C(C(=O)O)[C@H](c3ccc(Br)cc3)N2S(=O)(=O)c2ccccc2C)cc1	PfHsp40 rescue 317.6 (no result: SARS 3CLpro inh)
N#Cc1nc(-c2cccs2)oc1NCc1ccccc1Cl	PriA SSB inh 45.1
O=C(CSc1ccc(-c2ccccn2)nn1)N1CCCc2ccccc21	PfHsp40 rescue 473, PriA SSB inh 62!
CCOc1ccc(C(CC(=O)O)NC(=O)c2sc3ccccc3c2Cl)cc1 (stereo unspecified)	none
O=[N+]([O-])c1cc(C(F)(F)F)ccc1NCCc1c[nH]c2ccccc12	none
O=C(c1cc2cc([N+](=O)[O-])ccc2oc1=O)n1cccn1	PriA SSB inh 56
O=[N+]([O-])c1ccc2[nH]nc(-c3ccccc3)c2c1	PfHsp40 rescue 40.9
Cc1ccc(-n2nnnc2SCC(=O)N2CCc3ccccc3C2)c(C)c1	PfHsp40 rescue 70.6 (no result: PrP 5UTR inh)
Cc1ccc(C(=O)N2CCN(c3nc4ccc(F)cc4s3)CC2)cc1	none (no result: PrPC TRFRET, PrP 5UTR inh, BH1578 lux ind, PfHsp40 rescue, SARS 3CLpro inh)
Nc1c(C(=O)Nc2cccc(C(F)(F)F)c2)c2ccccn2c1C(=O)c1ccc([N+](=O)[O-])cc1	none (no result: PrPC TRFRET, PrP 5UTR inh, BH1578 lux ind, PfHsp40 rescue, SARS 3CLpro inh)
CS(=O)(=O)c1ccc(CC(=O)Nc2nnc(Cc3ccc4c(c3)OCCO4)o2)cc1	PriA SSB inh 47.0 (no result: PrPC TRFRET, PrP 5UTR inh, BH1578 lux ind, PfHsp40 rescue, SARS 3CLpro inh)
C=CCSc1cccc2cccnc12	PriA SSB inh 125.0 (no result: PrPC TRFRET, PrP 5UTR inh, BH1578 lux ind, PfHsp40 rescue, SARS 3CLpro inh)
Cc1ccc(NC(=O)C2C3CCCCC32)cc1[N+](=O)[O-] (stereo unspecified)	PriA SSB inh 40.6
Cc1ccc(NC(=O)NCCn2ccnc2-c2ncccn2)cc1C	PriA SSB inh 97 (no result: PrPC TRFRET, PrP 5UTR inh, BH1578 lux ind, PfHsp40 rescue, SARS 3CLpro inh)
COc1ccc(C(NC(=O)CC(C)C)c2c(O)ccc3ccccc23)cc1 (stereo unspecified)	PfHsp40 rescue 33.3
CC(=O)c1ccc(NC(=O)Cn2cnc3c(sc4cccc(F)c43)c2=O)cc1	none (no result: PrPC TRFRET, PrP 5UTR inh, BH1578 lux ind, PfHsp40 rescue, SARS 3CLpro inh)
O=C(NC1CCSc2ccccc21)c1cc([N+](=O)[O-])ccc1N1CCOCC1 (stereo unspecified)	PfHsp40 rescue 35.8 (no result: SARS 3CLpro inh)
CCOC(=O)c1sc(-c2ccccc2)cc1NC(=O)/C=C/c1ccccc1	none (no result: PrPC TRFRET, PrP 5UTR inh, BH1578 lux ind, PfHsp40 rescue, SARS 3CLpro inh)
CCCOC(=O)NC1CCS(=O)(=O)C1 (stereo unspecified)	BH1578 lux ind 17
O=[N+]([O-])c1cccc(-c2nc3ccccc3sc2=NO)c1	none (no result: PrPC TRFRET, PrP 5UTR inh, BH1578 lux ind, PfHsp40 rescue, SARS 3CLpro inh)
COc1ccc(C)cc1NC(=O)c1ccc(NC(=O)CC2SC(N3CCCC3)=NC2=O)cc1 (stereo unspecified)	BH1578 lux ind 7.6
COc1ccc(NC(=O)C(=O)NCCN2CCN(C(=O)c3cccs3)CC2)cc1	PfHsp40 rescue 57.6
C=C(C)C1CC=C(C)/C(=N/Nc2ccccc2[N+](=O)[O-])C1 (stereo unspecified)	none (no result: PriA SSB inh)
CCOc1cccc2sc(N(CCCn3ccnc3)C(=O)c3ccco3)nc12	none (no result: PrPC TRFRET, PrP 5UTR inh, BH1578 lux ind, PfHsp40 rescue, SARS 3CLpro inh)
CC1(C)Cc2cccc(OCc3ccc(C(=O)NCCc4ccc(S(N)(=O)=O)cc4)cc3)c2O1	none (no result: PrPC TRFRET, PrP 5UTR inh, BH1578 lux ind, PfHsp40 rescue, SARS 3CLpro inh)
O=C(CSc1nc2ccccc2o1)NCCCn1ccc2cccnc21	none (no result: PrPC TRFRET, PrP 5UTR inh, BH1578 lux ind, PfHsp40 rescue, SARS 3CLpro inh)
CC(C)CSc1n[nH]c(=S)s1	PfHsp40 rescue 213.0
COc1ccccc1C(=O)N1CCN(c2nccn2-c2ccc(C)cc2)CC1	none (no result: PrPC TRFRET, PrP 5UTR inh, BH1578 lux ind, PfHsp40 rescue, SARS 3CLpro inh)
O=C(Nc1ccccc1)c1ccc(Nc2c([N+](=O)[O-])cc([N+](=O)[O-])c3ccccc23)cc1	none
COc1ccc(OC)c(NC(=O)C(C)Oc2ccc(F)cc2)c1 (stereo unspecified)	none (no result: PrPC TRFRET, PrP 5UTR inh, BH1578 lux ind, PfHsp40 rescue, SARS 3CLpro inh)
COC(=O)/C=C1/NC(=Nc2nc(C)cc(C)n2)N(c2ccc(Cl)cc2)C1=O	none (no result: PrPC TRFRET, PrP 5UTR inh, BH1578 lux ind, PfHsp40 rescue, SARS 3CLpro inh)
O=S(=O)(O)c1cccc2c(N=Nc3ccc(O)c4ncccc34)cccc12	PfHsp40 rescue 94, PriA SSB inh 62 (no result: PrPC TRFRET)
COc1cc2nc(N3CCN(c4cc(C)ccc4C)CC3)nc(N)c2cc1OC	none
